Data published in PubChem BioAssay AID624389 (National Center for Advancing Translational Sciences (NCATS), 2012).
Active and inactive are the calls of the source. Calls follow the shape of the dose curve; as a rule, active = well fitted curve in the direction sought with a large enough effect; inactive = no such curve, though single readings can be large or run the other way.

The compounds below were run against Pyruvate kinase PKM (Homo sapiens) (UniProt P14618) (assay: qHTS for Activators of Human Muscle Isoform 2 Pyruvate Kinase: Extended Characterization Using A Lactate Dehydrogenase (LDH) Assay Probe 2). Details: purified hPK-M2, LDH-coupled NADH fluorescence kinetic.
Chain of Pyruvate kinase PKM (Homo sapiens) (P14618 whole entry, looked up, canonical isoform): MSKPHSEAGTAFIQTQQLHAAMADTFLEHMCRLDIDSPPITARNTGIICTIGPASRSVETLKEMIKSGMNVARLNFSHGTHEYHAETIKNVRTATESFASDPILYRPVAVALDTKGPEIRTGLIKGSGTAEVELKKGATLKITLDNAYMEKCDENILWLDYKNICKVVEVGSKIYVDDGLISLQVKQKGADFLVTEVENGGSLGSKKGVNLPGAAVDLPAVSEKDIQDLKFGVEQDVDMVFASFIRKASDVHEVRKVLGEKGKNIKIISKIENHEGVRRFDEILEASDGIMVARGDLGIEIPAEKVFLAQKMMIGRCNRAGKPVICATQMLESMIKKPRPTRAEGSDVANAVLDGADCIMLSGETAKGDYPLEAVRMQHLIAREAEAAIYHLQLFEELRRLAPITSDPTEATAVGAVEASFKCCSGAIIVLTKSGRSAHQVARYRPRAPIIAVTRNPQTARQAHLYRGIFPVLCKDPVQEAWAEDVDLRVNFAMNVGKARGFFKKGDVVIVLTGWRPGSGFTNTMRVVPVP
Source text: Human pyruvate kinase muscle 2 (hPK-M2)enzyme was supplied as a highly purified (>95% pure) preparation from Harvard Medical School and a secondary assay was used to evaluate compounds. This assay couples the formation of pyruvate from hPK-M2 using lactate dehydrogenase (LDH) and NADH. The depletion of NADH is followed in a fluorescent-based kinetic assay that follows the formation of pyruvate to lactate, as catalyzed LDH (described by Hannaert et al., 2002)1 Pyruvate kinase substrates, PEP and ADP, were present in the assay at 0.1 mM and 4 mM respectively. In this kinetic assay initial rates were determined by following the fluorescence of NADH depletion. NIH Chemical Genomics Center [NCGC] NIH Molecular Libraries Probe Centers Network [MLPCN] MLPCN Grant: MH085679 Assay Submitter (PI): Matthew G. Vander Heiden, Harvard Medical School
Three uL of substrate mix (final concentration, 50 mM Tris-Cl pH 8.0, 200 mM KCl, 15 mM MgCl2, 0.1 mM PEP, 4.0 mM ADP, and 0.2 mM NADH) was dispensed into black-solid 1536 well plates. 23 nL of compounds were delivered by a pin tool and 1 uL of enzyme mix (final concentrations, 10 nM hPK-M2 and 1 uM of LDH) was added. Plates were immediately placed in ViewLux (Perkin Elmer) and NADH fluorescence was determined at 30 second exposure intervals for between 3 and 6 minutes. Data were normalized to the uninhibited and EC100 activation using known activators such as fructose-bis-phosphate.

Structure (SMILES) | Potency
O=S(=O)(c1ccc2c(c1)OCCO2)N1CCN(S(=O)(=O)c2c(F)cccc2F)CC1 | 178 nM (active)
Cc1ccc(NS(=O)(=O)c2ccc3c(c2)CCC(=O)N3)cc1C | 146 nM (active)
COc1cccc(Cn2ncc3c4sc(S(C)=O)cc4n(C)c3c2=O)c1 (stereo not drawn) | 410 nM (active)
